Holding throughout (parameters): scale not given: direction of the effect not stated beside the values
Test [1] deals with Protein translocase subunit SecA (Escherichia coli (strain K12)) (UniProt P10408). In words: Assay to Identify E. coli SecA ATPase Inhibitors. In kind it is functional. The note with it: 30 µM.
Test [2] addresses T1, Ubiquitin-activating enzyme e1, putative (Leishmania donovani (strain BPK282A1)) (UniProt E9BSI1).
T1 sequence (whole entry): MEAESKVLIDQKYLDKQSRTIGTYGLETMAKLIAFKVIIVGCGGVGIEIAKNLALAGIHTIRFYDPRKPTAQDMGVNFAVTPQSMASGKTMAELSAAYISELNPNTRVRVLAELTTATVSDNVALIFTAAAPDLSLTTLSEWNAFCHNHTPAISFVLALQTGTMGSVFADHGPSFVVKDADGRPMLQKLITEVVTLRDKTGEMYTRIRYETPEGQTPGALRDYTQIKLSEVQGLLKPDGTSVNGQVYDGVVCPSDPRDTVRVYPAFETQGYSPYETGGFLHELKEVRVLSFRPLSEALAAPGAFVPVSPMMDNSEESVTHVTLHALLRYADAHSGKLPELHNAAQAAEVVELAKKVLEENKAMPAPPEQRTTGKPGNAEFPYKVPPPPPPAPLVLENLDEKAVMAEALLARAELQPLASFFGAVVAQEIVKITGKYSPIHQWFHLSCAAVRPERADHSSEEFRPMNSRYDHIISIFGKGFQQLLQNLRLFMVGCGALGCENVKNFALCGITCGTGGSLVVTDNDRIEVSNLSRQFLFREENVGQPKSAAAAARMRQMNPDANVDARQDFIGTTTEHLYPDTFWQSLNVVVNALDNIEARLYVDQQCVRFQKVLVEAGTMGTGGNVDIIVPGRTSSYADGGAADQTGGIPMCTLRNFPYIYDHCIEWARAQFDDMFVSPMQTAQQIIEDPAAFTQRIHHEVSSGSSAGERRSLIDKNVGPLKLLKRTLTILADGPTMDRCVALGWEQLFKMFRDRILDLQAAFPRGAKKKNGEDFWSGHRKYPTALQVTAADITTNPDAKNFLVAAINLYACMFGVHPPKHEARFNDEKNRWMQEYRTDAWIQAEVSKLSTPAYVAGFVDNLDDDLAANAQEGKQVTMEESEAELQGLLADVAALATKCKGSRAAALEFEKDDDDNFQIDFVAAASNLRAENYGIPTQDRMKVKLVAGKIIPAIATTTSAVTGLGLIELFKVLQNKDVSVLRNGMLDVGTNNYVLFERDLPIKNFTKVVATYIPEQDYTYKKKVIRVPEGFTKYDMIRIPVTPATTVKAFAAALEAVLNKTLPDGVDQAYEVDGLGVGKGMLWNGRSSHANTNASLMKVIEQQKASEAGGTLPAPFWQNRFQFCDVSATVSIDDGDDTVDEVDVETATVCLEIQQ
Nature of the test: Leishmania donovani Ubiquitin Activating Enzyme (LdE1). The note with it: 30 µM. The format is functional.

The target in test [3] is AMP-activated protein kinase, AMPK (Homo sapiens) (UniProt P54646+O43741+P54619+Q9UGJ0+Q9Y478+Q13131+Q9UGI9). Nature of the test: AMP-dependent Kinase enzyme assay. An in vitro enzyme assay that detects ADP turnover that is directly proportional to AMPK activity. This uses naive AMPK that is activated during the assay with MK-8722. The format is functional. The note with it: 30 µM.

Test [4] has as its target Sialic acid-binding Ig-like lectin 9 (Homo sapiens) (UniProt Q9Y336). Nature of the test: Hs-Siglec9 ALPHAscreen SOP 20170721. The note with it: 10 µM. (In general: Bead proximity is the source of the signal in Alpha formats.)
Another test has as its system Trypanosoma cruzi. Nature of the test: Trypanosoma cruzi phosphomannomutase and mannose-1-phosphate guanylyltransferase assay. In kind it is functional. The note with it: 10 µM.
Test [5] deals with T2, Arginase-2, mitochondrial (Homo sapiens) (UniProt P78540).
T2 sequence (whole entry): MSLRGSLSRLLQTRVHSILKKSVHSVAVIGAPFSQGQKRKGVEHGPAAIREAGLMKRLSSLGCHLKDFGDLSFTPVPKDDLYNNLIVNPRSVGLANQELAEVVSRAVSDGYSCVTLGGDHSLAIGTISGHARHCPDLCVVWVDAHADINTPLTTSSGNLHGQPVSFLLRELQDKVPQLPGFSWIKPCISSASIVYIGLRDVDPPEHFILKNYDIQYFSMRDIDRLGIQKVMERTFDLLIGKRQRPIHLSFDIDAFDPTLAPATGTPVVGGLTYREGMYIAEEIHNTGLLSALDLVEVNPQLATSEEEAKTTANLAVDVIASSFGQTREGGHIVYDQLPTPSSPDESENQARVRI
In words: in vitro enzyme assay to detect the production of urea directly proportional to the activity of Arginase II. Note: in the data most compounds retested in dose-response had high values. In kind it is functional. The note with it: 33.3 µM.

For test [6], the target named is T3, Proteasome subunit beta (Trypanosoma cruzi) (UniProt O96673).
T3 sequence (whole entry): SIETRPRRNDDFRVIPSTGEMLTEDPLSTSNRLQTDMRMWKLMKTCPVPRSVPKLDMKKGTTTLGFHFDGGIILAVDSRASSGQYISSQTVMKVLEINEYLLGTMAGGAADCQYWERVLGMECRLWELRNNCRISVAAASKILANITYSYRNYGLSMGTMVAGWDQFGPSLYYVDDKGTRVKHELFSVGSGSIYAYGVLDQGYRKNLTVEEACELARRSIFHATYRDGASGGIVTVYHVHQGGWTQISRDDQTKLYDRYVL
In words: Trypanosoma cruzi proteasome chymotrypsin-like activity (TcProtChymo) assay. Note: in the data most compounds retested in dose-response had high values. The format is functional. The note with it: 9.37 µM.

For another test, the species on record is Homo sapiens. Nature of the test: To identify inhibition of the IFN signalling (Jak-Stat) pathway via expression of an eGFP reporter gene under the control of an IFN-stimulated response element (ISRE) containing MxA promoter. The format is functional. The note with it: 30 µM. In general terms: A reporter such as luciferase makes a cellular process visible.

In test [7] the target is T4, Tyrosyl-tRNA synthetase, putative (Trypanosoma cruzi (strain CL Brener)) (UniProt Q4DSP6).
T4 sequence (whole entry): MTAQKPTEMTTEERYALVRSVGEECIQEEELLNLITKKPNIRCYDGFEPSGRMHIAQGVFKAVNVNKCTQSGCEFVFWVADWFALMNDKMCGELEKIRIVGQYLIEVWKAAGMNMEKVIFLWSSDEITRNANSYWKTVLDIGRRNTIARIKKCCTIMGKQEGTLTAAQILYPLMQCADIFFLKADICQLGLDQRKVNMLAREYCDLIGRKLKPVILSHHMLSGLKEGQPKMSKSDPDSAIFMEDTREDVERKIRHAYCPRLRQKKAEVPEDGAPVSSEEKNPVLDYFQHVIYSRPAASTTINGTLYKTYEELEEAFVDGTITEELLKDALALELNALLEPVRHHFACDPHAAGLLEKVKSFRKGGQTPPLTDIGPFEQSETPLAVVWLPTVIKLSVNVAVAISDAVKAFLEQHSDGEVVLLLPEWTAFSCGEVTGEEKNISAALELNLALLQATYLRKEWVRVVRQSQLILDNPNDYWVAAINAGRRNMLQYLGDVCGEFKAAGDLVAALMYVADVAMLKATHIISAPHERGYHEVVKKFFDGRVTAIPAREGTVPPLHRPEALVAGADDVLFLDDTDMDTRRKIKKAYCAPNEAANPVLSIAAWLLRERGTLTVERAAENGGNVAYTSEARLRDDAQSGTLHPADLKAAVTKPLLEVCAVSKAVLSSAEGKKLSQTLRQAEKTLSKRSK
In words: Trypanosoma cruzi tyrosyl tRNA synthetase (TcYRS) _High Tyrosine SOP. Note: in the data most compounds retested in dose-response had high values. The format is functional. The note with it: 30 µM.

The target of test [8] is T4, Tyrosyl-tRNA synthetase, putative (Trypanosoma cruzi (strain CL Brener)). Nature of the test: Trypanosoma cruzi tyrosyl tRNA synthetase (TcYRS) SOP. The format is functional. The note with it: 30 µM.
In test [9] the target is Chromo domain-containing protein 1 (Saccharomyces cerevisiae (strain ATCC 204508 / S288c) (Baker's yeast)) (UniProt P32657). Nature of the test: ScCHD-1 Enzyme Inhibition Assay. Note: in the data most compounds retested in dose-response had high values. The format is functional. The note with it: 30 µM.
Sequence of Chromo domain-containing protein 1 (Saccharomyces cerevisiae (strain ATCC 204508 / S288c) (Baker's yeast)) (P32657 whole entry, the tested form may be a part): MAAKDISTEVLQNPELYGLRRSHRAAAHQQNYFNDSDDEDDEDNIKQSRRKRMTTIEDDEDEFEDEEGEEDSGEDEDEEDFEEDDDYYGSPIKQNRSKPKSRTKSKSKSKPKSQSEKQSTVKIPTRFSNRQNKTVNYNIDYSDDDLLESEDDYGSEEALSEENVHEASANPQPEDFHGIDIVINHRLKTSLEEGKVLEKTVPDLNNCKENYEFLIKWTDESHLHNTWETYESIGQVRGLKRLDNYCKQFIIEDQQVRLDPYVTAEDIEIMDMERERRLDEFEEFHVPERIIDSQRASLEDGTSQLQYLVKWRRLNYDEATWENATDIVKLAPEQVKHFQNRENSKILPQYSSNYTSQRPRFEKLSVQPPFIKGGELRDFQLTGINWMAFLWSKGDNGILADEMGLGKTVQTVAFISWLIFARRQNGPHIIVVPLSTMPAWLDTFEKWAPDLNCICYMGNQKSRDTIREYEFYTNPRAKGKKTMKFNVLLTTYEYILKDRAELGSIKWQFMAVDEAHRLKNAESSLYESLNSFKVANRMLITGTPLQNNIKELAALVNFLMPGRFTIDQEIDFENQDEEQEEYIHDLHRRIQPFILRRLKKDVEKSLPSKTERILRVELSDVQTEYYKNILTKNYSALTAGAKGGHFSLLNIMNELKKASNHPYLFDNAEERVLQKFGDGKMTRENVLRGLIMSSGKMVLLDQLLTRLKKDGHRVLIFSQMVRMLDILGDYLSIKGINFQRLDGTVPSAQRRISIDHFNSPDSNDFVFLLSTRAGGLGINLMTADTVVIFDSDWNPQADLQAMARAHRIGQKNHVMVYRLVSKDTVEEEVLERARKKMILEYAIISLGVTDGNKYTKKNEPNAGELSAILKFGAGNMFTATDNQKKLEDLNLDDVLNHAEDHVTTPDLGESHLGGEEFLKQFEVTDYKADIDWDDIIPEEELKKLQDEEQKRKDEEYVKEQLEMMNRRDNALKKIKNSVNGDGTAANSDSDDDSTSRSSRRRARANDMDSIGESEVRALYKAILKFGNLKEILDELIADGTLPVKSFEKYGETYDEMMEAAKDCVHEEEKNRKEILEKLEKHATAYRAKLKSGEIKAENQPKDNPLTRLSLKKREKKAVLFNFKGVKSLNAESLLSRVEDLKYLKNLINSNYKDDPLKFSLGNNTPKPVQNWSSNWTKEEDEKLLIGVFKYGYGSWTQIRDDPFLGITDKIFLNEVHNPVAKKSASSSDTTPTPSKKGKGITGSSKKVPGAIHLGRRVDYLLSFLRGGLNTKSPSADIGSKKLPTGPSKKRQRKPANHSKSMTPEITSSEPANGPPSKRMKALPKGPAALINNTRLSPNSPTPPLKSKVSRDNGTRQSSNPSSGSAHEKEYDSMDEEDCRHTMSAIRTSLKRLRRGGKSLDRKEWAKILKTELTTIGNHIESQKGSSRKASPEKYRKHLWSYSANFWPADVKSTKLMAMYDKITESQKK

SMILES strings stand for the structures. For some of these results: Measured potencies and affinities stand elsewhere.

Sequence of Sialic acid-binding Ig-like lectin 9 (Homo sapiens) (Q9Y336 whole entry): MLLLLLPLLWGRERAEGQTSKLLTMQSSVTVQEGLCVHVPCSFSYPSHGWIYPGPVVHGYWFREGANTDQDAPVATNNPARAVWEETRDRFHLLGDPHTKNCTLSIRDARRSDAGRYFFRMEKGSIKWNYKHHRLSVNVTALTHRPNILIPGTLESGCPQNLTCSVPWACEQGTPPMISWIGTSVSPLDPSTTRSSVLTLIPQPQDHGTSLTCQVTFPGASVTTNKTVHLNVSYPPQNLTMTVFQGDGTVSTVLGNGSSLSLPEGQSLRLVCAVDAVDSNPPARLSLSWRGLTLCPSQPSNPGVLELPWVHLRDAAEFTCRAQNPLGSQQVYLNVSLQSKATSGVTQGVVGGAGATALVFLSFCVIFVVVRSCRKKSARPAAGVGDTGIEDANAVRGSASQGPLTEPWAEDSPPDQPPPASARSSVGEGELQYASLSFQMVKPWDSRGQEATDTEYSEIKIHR
Sequence of Protein translocase subunit SecA (Escherichia coli (strain K12)) (P10408 whole entry): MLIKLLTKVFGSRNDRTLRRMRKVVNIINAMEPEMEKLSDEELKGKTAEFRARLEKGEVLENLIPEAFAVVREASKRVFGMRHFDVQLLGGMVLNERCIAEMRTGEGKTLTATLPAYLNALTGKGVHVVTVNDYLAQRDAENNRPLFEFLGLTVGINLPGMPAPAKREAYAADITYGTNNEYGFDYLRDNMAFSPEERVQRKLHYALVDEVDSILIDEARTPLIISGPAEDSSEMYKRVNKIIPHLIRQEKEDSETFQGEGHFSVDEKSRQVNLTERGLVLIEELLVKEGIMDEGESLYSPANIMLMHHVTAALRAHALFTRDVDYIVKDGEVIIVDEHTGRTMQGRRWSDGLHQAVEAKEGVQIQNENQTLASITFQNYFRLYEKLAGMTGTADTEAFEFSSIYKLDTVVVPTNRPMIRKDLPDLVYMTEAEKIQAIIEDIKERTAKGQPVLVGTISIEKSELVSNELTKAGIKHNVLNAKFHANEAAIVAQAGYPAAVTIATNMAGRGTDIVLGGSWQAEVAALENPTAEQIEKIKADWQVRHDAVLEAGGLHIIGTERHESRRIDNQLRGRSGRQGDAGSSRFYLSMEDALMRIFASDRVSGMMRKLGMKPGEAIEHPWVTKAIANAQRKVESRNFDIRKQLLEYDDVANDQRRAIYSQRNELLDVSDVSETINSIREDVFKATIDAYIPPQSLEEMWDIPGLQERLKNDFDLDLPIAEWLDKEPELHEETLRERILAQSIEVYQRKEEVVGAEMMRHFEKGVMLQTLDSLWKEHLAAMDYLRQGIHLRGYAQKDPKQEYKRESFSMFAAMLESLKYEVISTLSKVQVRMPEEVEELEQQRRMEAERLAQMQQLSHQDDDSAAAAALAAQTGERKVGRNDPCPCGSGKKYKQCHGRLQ

Regarding `CCN(C1CCS(=O)(=O)C1)S(=O)(=O)c1cccc2cc(C)cnc12` (stereo unspecified), the Percent Effect in test [1] is -4.6%; in test [2], 21.1%; in test [3] it was 5.96%; in test [4] it was -4.93%; in the test with Trypanosoma cruzi, -4.01%; in test [5] it was 3.96%. The Percent Effect in test [6] is 4.99%; in the test listed under Homo sapiens it was 14.3%; in test [7], 6.4%; in test [8], 18.5%; in test [9] it was -6.57%.

For `COCCN1CCN(C(C)C(=O)Nc2ccnn2C(C)C)CC1` (stereo unspecified), the Percent Effect in test [1] was -4.97%; in [2], 2.7%; in test [3] it was 2.76%; in [4], 0.97%; in the test on Trypanosoma cruzi it was -1.95%; in test [5], 0.417%. The Percent Effect is 7.35% in test [6]; -1.59% in the test listed under Homo sapiens; 4.95% in test [7]; 1.22% in test [8]; -1.09% in test [9].

Consider `CC(C)c1nc2n(n1)CC(NCc1nc(-c3cccnc3)no1)CC2` (stereo unspecified), for which the Percent Effect in test [1] is -3.79%; in test [2], 2.6%; in test [3], -1.93%; in [4], -12.6%; in the test on Trypanosoma cruzi, 5.78%; in test [5] it was -2.74%. Further, the Percent Effect in test [6] is 11.1%; in the test listed under Homo sapiens, -3.81%; in test [7], 3.81%; in test [8], 11.8%; in test [9] it was -23.3%.

As to `COCCO[C@@H]1CCN(C(=O)c2ccc(C)o2)[C@@H]1Cc1cnn(C)c1`, the Percent Effect is -5.35% in test [1]; -2.7% in test [2]; -1.64% in [3]; -4.98% in test [4]; -2.54% in the test with Trypanosoma cruzi; -2.08% in test [5]. The Percent Effect in test [6] is 7.69%; in the test listed under Homo sapiens, -13%; in test [7], 0.99%; in test [8], -1.22%; in test [9] it was 4.49%.

As to `COCCN(Cc1ccoc1)C(=O)c1cccnc1SC`, the Percent Effect in test [1] is -1.15%; in test [2], 5.2%; in [3], 9.17%; in [4] it was 2.43%; in the test with Trypanosoma cruzi it was -4.24%; in test [5] it was 7.1%. Moreover, the Percent Effect in test [6] was 1.04%; in the test filed under Homo sapiens it was 1.32%; in test [7] it was 3.17%; in [8] it was 6.41%; in test [9], -5.39%.

Regarding `CC(C(=O)Nc1ccc(N2CCCC2)nc1)n1cncn1` (stereo unspecified), the Percent Effect was -5.02% in test [1]; 10.8% in [2]; -32.5% in [3]; 18.1% in test [4]; 4.62% in the test on Trypanosoma cruzi; -9.62% in test [5]. Moreover, the Percent Effect is 14.2% in test [6]; 19.2% in the test listed under Homo sapiens; 7.39% in test [7]; 18.5% in test [8]; -10.4% in test [9].

In the case of `O=C(NCCCNC(=O)c1cccc(O)c1)NCc1ccccc1F`, the Percent Effect in [1] is -2.42%; in test [2], 15.8%; in test [3], 0.229%; in [4], 0.609%; with Trypanosoma cruzi, 2.63%; in [5], -5.92%. The Percent Effect was 14.9% in [6]; 1.72% in the test filed under Homo sapiens; 3.19% in test [7]; 15.6% in test [8]; -3.65% in test [9].

Regarding `COCCc1noc(CNC2CCCN(c3cccnn3)C2)n1` (stereo unspecified), the Percent Effect in [1] is -5.96%; in test [2] it was -5.2%; in [3], -0.848%; in test [4], -4.06%; in the test with Trypanosoma cruzi, -3.25%; in test [5], 11%. Further, the Percent Effect in test [6] is 19.3%; in the test filed under Homo sapiens, 3.62%; in test [7], 0%; in test [8], -3.7%; in test [9], 0.853%.

Regarding `Cc1cnn(CCNCc2ccccc2C#N)c1`, the Percent Effect in test [1] is -7.98%; in [2] it was 5.41%; in [3], -2.49%; in test [4], 6.11%; in the test on Trypanosoma cruzi, -5.11%; in test [5], -0.554%. Further, the Percent Effect in test [6] is 5.21%; in the test filed under Homo sapiens, 14.9%; in [7], -1.98%; in [8], -1.22%; in [9] it was 1.22%.

With `CC(=O)N(Cc1ncc(C(C)C)o1)C1CCN(Cc2nccn2C)C1` (stereo unspecified), the Percent Effect in test [1] is -2.57%; in test [2] it was 13.5%; in test [3], -4.73%; in [4], 4.8%; with Trypanosoma cruzi, 3.25%; in [5], -1.29%. Also, the Percent Effect in test [6] was 14.4%; in the test listed under Homo sapiens it was -11.4%; in [7], 10.9%; in test [8] it was 28.1%; in test [9], -1.74%.

For the molecule `COCC(=O)N1CC[C@@H]2O[C@H](COCc3ccncc3)CC[C@@H]21`, the Percent Effect is -3.69% in test [1]; 18.9% in test [2]; 10.4% in [3]; -8.21% in test [4]; -4.2% in the test on Trypanosoma cruzi; 9.24% in test [5]. Moreover, the Percent Effect is 16.6% in [6]; -0.209% in the test listed under Homo sapiens; 1.08% in test [7]; 17.9% in test [8]; -0.872% in [9].
